Results with a measured potency or affinity are listed apart. The source made the active and inactive calls.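 The calls were made as follows: active = a fitted half-maximal concentration no higher than twice the top valid tested dose, with signal falling as cells die; inconclusive = flat curve between -70% and -30%, or poor fit; inactive = the rest, including signal rising instead of falling.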

This experiment can be described thus: HeLa cell cytotoxicity, dose response, cytotoxicity control, ATP luminescence, cherry-pick samples (AID 687004). The note with it: HeLa viability, ATP luminescence (CellTiter-Glo), 48 h; series mostly up to 26 µM. For orientation: Cellular ATP, detected with luciferase, serves as a proxy for viable cell number.
For `COc1ccccc1CNC(=O)COc1ccc2c(c1)CCC2`, the result was inactive.

Regarding `C[C@H](CO)N1C[C@H](C)[C@H](CN(C)C(=O)Nc2cccc3ccccc23)Oc2ccc(NC(=O)Nc3ccccc3)cc2C1=O`, the call was inactive.

For `CCCNC(=O)N(C)C[C@@H]1Oc2ncc(C#CC3CCCCC3)cc2C(=O)N([C@H](C)CO)C[C@@H]1C`, the compound was called inactive.

In the case of `O=C(NC1CCCCC1)N[C@@H]1CC[C@@H](CCNS(=O)(=O)c2ccc(Cl)cc2)O[C@H]1CO`, the compound was classed as inactive.

With `C[C@@H]1CN([C@@H](C)CO)C(=O)c2cc(NS(=O)(=O)c3ccc(F)cc3)ccc2O[C@@H](C)CCCCO[C@@H]1CN(C)Cc1ccc2c(c1)OCO2`, the result was inactive.

The values above are taken from PubChem BioAssay.
